Reference: PubChem BioAssay AID652067 (The Scripps Research Institute Molecular Screening Center, 2013)
About 5,400 (1.5%) of roughly 370,000 compounds were called active.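 How the source made its calls: active means activation above the mean of all tested compounds plus 3 SD (cut at about 5.5% in these data); inactive means the rest.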 The full list was thinned out, with actives kept by preference.

These compounds were tested on DAF-12 nuclear receptor (Haemonchus contortus) (assay: hcDAF-12 driven luciferase reporter activation – cell-based, luminescence, HEK293, lit1-tk-luc reporter, primary screen (AID 652067;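 further: 100% = response to 3 µM Δ7-dafachronic acid high control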)). Conditions: HEK293 hcDAF-12 lit1-tk-luc reporter, at 6.8 µM, stronger effect = higher value, 0% DMSO, 100% Δ7-dafachronic acid.
`COc1ccc(-c2c3c(=O)n(C)c(=O)n(C)c3cn2-c2cccc(OC)c2)cc1` was tested, and the activation was 7.44% (active).
In the case of `CN(CC(=O)Nc1cccc(F)c1)C(=O)C1CC(=O)N(CCc2ccccc2)C1` (stereo unspecified), the activation is reported as 6.61% (active).
`CCN(C(=O)[C@@H](C1CC1)[C@@H](O)c1ccc2ccccc2c1)c1ccccc1` was tested, and the activation was -0.38% (inactive).
For `Cc1cc(C)nc(NC(=S)N2CCN(c3ccc(C(F)(F)F)cn3)CC2)c1`, the activation was -1.92% (inactive).
With `O=C(NCc1ccccc1)[C@H]1CCCN1C(=O)[C@H]1CCCN1C(=O)N1CCOCC1` the activation was 0.81% (inactive).
`Cc1csc(SCC(=O)Nc2ccc(C)c(S(=O)(=O)N(C)C)c2)n1` was tested, and the activation was -0.11% (inactive).
In the case of `O=S(=O)(c1ccccc1)N1CCC(c2nc3ccccc3o2)CC1`, the activation is reported as 2.42% (inactive).
`C=CCN1C(=O)[C@@H](CC(=O)NCCCCc2ccccc2)[C@]2(C(=O)OCC)CCCCC/C=C/12` was tested, and the activation was -0.4% (inactive).
`COP(=O)(O)CNC(=O)OCc1ccccc1` was tested, and the activation was -1.19% (inactive).
With `COC(=O)c1ccc(CN2C(=O)[C@]3(OCCC=C[C@H]3C)c3c(Br)cccc32)cc1` the activation was -3.24% (inactive).
With `COC(=O)Cc1nnn2c1[C@H](C)[C@H](c1ccccc1[N+](=O)[O-])OCC2` the activation was -0.26% (inactive).
For `Cc1ccnc(-n2sc3ccccc3c2=O)n1`, the activation was 4.36% (inactive).
`CN1CCN(c2ccc(NC(=O)c3ccc4c(c3)OCCO4)cc2Cl)CC1` was tested, and the activation was 6.55% (active).
In the case of `CN(C(=O)CSc1nnc(Nc2ccccc2)s1)C1CCS(=O)(=O)C1` (stereo unspecified), the activation is reported as -0.76% (inactive).
With `O=C(Nc1ccccc1C(=O)NCCCn1ccnc1)c1ccc(Cl)cc1Cl` the activation was -0.66% (inactive).
In the case of `CCC1C(=O)c2ccccc2N(C)C1=O` (stereo unspecified), the activation is reported as 4.03% (inactive).
`CCOc1cccc(/C=C/c2ccc3ccccc3n2)c1OC(C)=O` was tested, and the activation was 6.5% (active).
`CCC(CO)Nc1cccc2c1S(=O)(=O)N(Cc1cn(Cc3ccccc3C(F)(F)F)nn1)Cc1ccccc1O2` (stereo unspecified) was tested, and the activation was -0.6% (inactive).
For `O=[N+]([O-])c1ccc2nc(-c3ccccn3)[nH]c2c1`, the activation was 5.76% (active).
In the case of `Cc1nc2c(OCc3ccc(Cl)cc3Cl)cccn2c1N(C)CC1CC1`, the activation is reported as -1.39% (inactive).
In the case of `O=C(CN1CCCCCC1)Nc1ccc(Cl)cc1F`, the activation is reported as -0.52% (inactive).
For `C[C@H](CO)N1C[C@H](C)[C@@H](CN(C)C(=O)Nc2ccccc2F)OCc2cn(nn2)CCCC1=O`, the activation was -0.15% (inactive).
For `Cc1ccc(C)c(N2CCN(C(=O)CCc3nc(-c4cccc(C(F)(F)F)c4)no3)CC2)c1`, the activation was 6.2% (active).
`CC(C)(C)c1ccc(S(=O)(=O)NCC2CCN(C(=O)C(=O)c3cc4ccccc4o3)CC2)cc1` was tested, and the activation was -1.1% (inactive).
For `CCOC(=O)c1cccc(NC(=O)CN(C)S(=O)(=O)c2ccc(-c3cocn3)s2)c1`, the activation was -1.38% (inactive).
In the case of `CN1CCc2ccccc2C1Cc1ccccc1NC(=O)c1sc2ccccc2c1Cl` (stereo unspecified), the activation is reported as 6.57% (active).
For `O=C(CCS(=O)(=O)c1ccccc1)Nc1ccc(Cl)c(Cl)c1`, the activation was 0.35% (inactive).
In the case of `Cc1ccc(C(=O)Nc2ccc3c(c2)OCCO3)cc1S(=O)(=O)N1CCOCC1`, the activation is reported as 0.29% (inactive).
`CCOC(=O)c1c(NC(=O)C(C)Sc2c[nH]c3ccccc23)sc2c1CCC2` (stereo unspecified) was tested, and the activation was 5.61% (active).
In the case of `CN(C(=O)COc1ncnc2c1cnn2-c1ccccc1)C1CCCCC1`, the activation is reported as -0.54% (inactive).
For `O=C(COC(=O)c1ccccn1)Nc1cccc2ccccc12`, the activation was -0.09% (inactive).
`CC(Sc1nnc(CNC(=O)c2ccccc2F)n1C)C(=O)Nc1nccs1` (stereo unspecified) was tested, and the activation was -0.26% (inactive).
In the case of `CC(=O)OCC(C)n1c(=O)c2ccccc2n1C(C)=O` (stereo unspecified), the activation is reported as -0.22% (inactive).
For `COC(=O)C[C@@H]1CC[C@@H]2[C@H](COc3ccc(NC(=O)c4cccc(F)c4)cc3C(=O)N2C)O1`, the activation was -2.02% (inactive).
`COC(=O)c1c(NC(=O)COC(=O)[C@@H](NS(=O)(=O)c2ccccc2)C(C)C)sc2c1CCC2` was tested, and the activation was 1.86% (inactive).
For `O=C(CN1C(=O)NC2(CCc3ccccc32)C1=O)NC1CCCCC1` (stereo unspecified), the activation was 2.74% (inactive).
With `O=C(Nc1cccc2cccnc12)c1ccc2sc([C@H]3C[C@H](O)[C@@H](CO)O3)nc2c1` the activation was -3.24% (inactive).
In the case of `COC(=O)Nc1nc2ccc(C(=O)C3CC3)cc2[nH]1`, the activation is reported as 0.63% (inactive).
With `Nc1ccc2c(c1)C(O)c1ccc(Cl)cc1-2` (stereo unspecified) the activation was 0.07% (inactive).
For `CC(=O)N1CCc2cc(S(=O)(=O)NCCC(=O)N3CCCC3)ccc21`, the activation was 1.64% (inactive).
For `COc1cccc(NC(=O)N(C)C[C@@H]2OCc3cn(nn3)CCCC(=O)N([C@@H](C)CO)C[C@H]2C)c1`, the activation was 1.21% (inactive).
`CN(C)CCNC(=O)c1ccc(Cl)c2cc3ccccc3nc12` was tested, and the activation was 13.5% (active).
With `Cc1cnc(C)c(N2CCN(C(=O)C3CCC(=O)N(CCc4cccc(F)c4)C3)CC2)n1` (stereo unspecified) the activation was -0.94% (inactive).
In the case of `Brc1ccc(COCCc2cn(Cc3ccccc3)c3ccccc23)cc1`, the activation is reported as -0.22% (inactive).
`CSc1nc2nc3c(c(=O)n2[nH]1)CCC3` was tested, and the activation was 0.72% (inactive).
In the case of `COc1ccc(C(C)(NC(C)=O)c2nc(-c3ccc(S(C)(=O)=O)cc3)cs2)cc1` (stereo unspecified), the activation is reported as -1.14% (inactive).
`CCNC(=O)c1cccc(NC(=O)C2CC(=O)N(CCc3ccccc3)C2)c1` (stereo unspecified) was tested, and the activation was -0.37% (inactive).
With `Cn1c(=O)cc(SCC(=O)N2CCN(C(=O)c3ccco3)CC2)c2ccccc21` the activation was -0.81% (inactive).
In the case of `COc1ccc(C2=Nc3ccccc3NC(=O)C2N(C(=O)c2cc3ccccc3[nH]2)c2ccccc2)cc1` (stereo unspecified), the activation is reported as 6.3% (active).
For `N#Cc1ccc(OC[C@@H](O)CN2CCC(C(O)(c3ccccc3)c3ccccc3)CC2)c(F)c1`, the activation was 0.25% (inactive).
`C=CCN(C(=O)[C@@H](CCCC)[C@@H](O)c1ccc(Cl)cc1)c1ccccc1` was tested, and the activation was -1.78% (inactive).
In the case of `C[C@@H]1ON(C)[C@H]2C[C@H]3c4[nH]c5cccc(-c6ccc7c(c6)OCO7)c5c4CCN3C[C@@H]12`, the activation is reported as -1.17% (inactive).
`CC(C)c1cccc(-c2csc(C(O)c3ccccc3)n2)c1` (stereo unspecified) was tested, and the activation was 1% (inactive).
With `COc1ccc(-c2cc(=O)oc3cc(OCC(=O)N[C@@H](Cc4c[nH]c5ccccc45)C(=O)O)ccc23)cc1` the activation was 4.41% (inactive).
In the case of `COCCNC(=O)c1ccccc1-c1nc(-c2ccccc2Cl)no1`, the activation is reported as 2.6% (inactive).
For `COc1ccc(NC(=O)c2c(C)oc3c2CCCC3)cc1`, the activation was 1.98% (inactive).
In the case of `COc1cc2ccccc2cc1C(=O)N(CCN(C)C)c1nc2c(F)cccc2s1`, the activation is reported as 6.37% (active).
With `CC(C)CNc1cccc2c1S(=O)(=O)N[C@H](C)CO2` the activation was -1.2% (inactive).
For `Cc1ccccc1C(=O)OC1OC(=O)C(Cl)=C1Nc1ccccc1` (stereo unspecified), the activation was -2.44% (inactive).
For `COc1ccc(S(=O)(=O)NCCc2cc3ccc(C)c(C)c3[nH]c2=O)cc1`, the activation was -0.62% (inactive).
In the case of `C=CC[C@]12C[C@@]3(O[C@H](c4ccc(C(F)(F)F)cc4)N=C3C[C@H](c3ccc(OC)cc3)[C@H]1C)N(C1CCN(Cc3ccccc3)CC1)C2=O`, the activation is reported as 1.02% (inactive).
`CC(CCc1ccccc1)NCC(O)c1cccc([N+](=O)[O-])c1` (stereo unspecified) was tested, and the activation was -0.61% (inactive).
With `CC(CC(=O)Nc1ccccc1)n1ccnc1` (stereo unspecified) the activation was 5.72% (active).
`Nc1ncnc2c1ncn2C1OC(CO)CC1O` (stereo unspecified) was tested, and the activation was -1.72% (inactive).
In the case of `CCN(CC)CCn1c2c(c(SCC(=O)Nc3nc4ccccc4s3)nc1=O)CCCC2`, the activation is reported as 1.05% (inactive).
With `Cc1ccc(C2Nc3cccc4cccc(c34)N2)cc1` the activation was 6.38% (active).
`COc1ccc(CCNC(=O)CSc2nc3c([nH]2)c(=O)n(C)c(=O)n3C)cc1` was tested, and the activation was -0.84% (inactive).
With `CCOC(=O)c1c(C2CC2)csc1NC(=O)CSCc1c(C)noc1C` the activation was -3.08% (inactive).
With `CCOc1ccccc1-c1cc(C(=O)N/N=C(\C)c2cccnc2)c2ccccc2n1` the activation was 1.52% (inactive).
`NC(=S)NN=Cc1ccc(OC(=O)COc2cc(Cl)c(Cl)cc2Cl)cn1` was tested, and the activation was -1.62% (inactive).
For `Cc1cccc(-n2c(O)c(C=Nc3ccccc3N)c(=O)[nH]c2=O)c1`, the activation was 6.08% (active).
`Cc1ccc(NC(=O)CC2C(=O)N(Cc3ccccc3)C(=S)N2NC(=O)c2cccc(F)c2)c(C)c1` (stereo unspecified) was tested, and the activation was 0.38% (inactive).
In the case of `O=C(OCC(=O)N1CCOCC1)c1ccc2ccccc2c1`, the activation is reported as 0.31% (inactive).
For `CN1C(=O)C2CC(O)C(SC3CC4C(=O)N(C)C(=O)C4CC3O)CC2C1=O` (stereo unspecified), the activation was 0.52% (inactive).
With `C[C@H](C(=O)N(C)c1ccccc1)[C@@H](O)c1ccc(Cl)cc1` the activation was -1.63% (inactive).
`CN1CCCCC(NC(=O)C(C)(C)C)C1=O` (stereo unspecified) was tested, and the activation was -1.55% (inactive).
In the case of `O=S(=O)(Nc1ccc2nc(-c3ccco3)[nH]c2c1)c1ccccc1`, the activation is reported as 1.02% (inactive).
`CCOc1ccc(NC(=O)CSc2ncnc3c2sc2ccccc23)cc1` was tested, and the activation was 2.39% (inactive).
With `O=[N+]([O-])c1ccc2c(c1)C(O)n1nc(-c3ccccc3)nc1S2` (stereo unspecified) the activation was 0.58% (inactive).
In the case of `c1ccc(-c2cc(-c3ccccc3)[nH]n2)cc1`, the activation is reported as 11.7% (active).
For `CCC(c1nc2ccccc2[nH]1)n1c(=O)c(-c2cccs2)nc2ccccc21` (stereo unspecified), the activation was -1.27% (inactive).
In the case of `O=C(NC(=O)c1ccccc1)Nc1ccccc1O`, the activation is reported as 12.2% (active).
`CCOC(=O)[C@]12CCCCC/C=C\1N(Cc1ccc(OC)cc1)C(=O)[C@H]2CC(=O)NCCCN1CCCC1=O` was tested, and the activation was -0.09% (inactive).
In the case of `O=C(O)c1n[nH]nc1-c1ccccc1`, the activation is reported as -0.64% (inactive).
In the case of `Cc1ccc(-n2cc3ccc([N+](=O)[O-])cc3n2)cc1`, the activation is reported as 9.08% (active).
`CC12CCC(C(=O)N3CCN(c4ncccn4)CC3)(c3nc4ccccc4nc31)C2(C)C` (stereo unspecified) was tested, and the activation was -0.6% (inactive).
